# In all, about 39,000 sequences were measured (“fluorescence intensity (a.u.)”: median about 4,300, highest 2% from about 39,000 on). This excerpt belongs to a sample that is enriched for the highest values.
# Molecular target: T1, OsSMF1 (Oryza sativa, UniProt Q6ZLB0 1-436)
# T1 sequence: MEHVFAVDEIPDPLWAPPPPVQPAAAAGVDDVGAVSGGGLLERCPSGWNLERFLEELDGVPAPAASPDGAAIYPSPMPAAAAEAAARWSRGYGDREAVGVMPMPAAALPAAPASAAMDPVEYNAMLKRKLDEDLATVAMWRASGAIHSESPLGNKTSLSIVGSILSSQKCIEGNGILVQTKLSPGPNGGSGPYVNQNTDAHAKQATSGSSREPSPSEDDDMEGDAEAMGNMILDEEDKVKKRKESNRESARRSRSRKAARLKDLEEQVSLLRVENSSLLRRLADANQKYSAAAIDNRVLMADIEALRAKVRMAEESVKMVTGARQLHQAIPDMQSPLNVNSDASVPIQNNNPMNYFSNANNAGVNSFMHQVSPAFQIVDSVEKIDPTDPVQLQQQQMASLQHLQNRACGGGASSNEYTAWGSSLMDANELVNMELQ
# Assay: protein-binding microarray (RPBM); PBS, 2% BSA, 51.3 ng/ul salmon testes DNA, 50 uM zinc acetate, 200 nM TF, 25 C, 1 h; high values mean tight binding
# Conditions: protein: recombinant; tags: N-terminal polyhistidine and DsRed monomer fusion (pET32a); chain copies: 2; label: CyDye5-dUTP incorporated in the synthesized complementary strand; 3' TTTTT single-stranded linker to array surface; dsDNA, one strand shown
# Summary of the method: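 An Axon 4000B scanner gave the binding signal as per-feature fluorescence intensity in arbitrary units. This followed washing of a custom Agilent array that had been incubated for 1 h at 25 °C with 200 nM protein in PBS, 2% BSA, salmon testes DNA and 50 µM zinc acetate. The proteins were transcription factors fused at the N-terminus to polyhistidine and DsRed, expressed in E. coli BL21-CodonPlus and purified on Ni–NTA.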
row,Sequence,binding signal
1,TTAAATGGTCATTCCTGTGTTTTACAATCATATATCTTACCGGAGTCACCTAGTGCAG,3990 fluorescence intensity (a.u.)
2,ATTTTGGTCAAATTTAAACTAATCTAAGTTTGACTAATTTCGGAGTCACCTAGTGCAG,8280 fluorescence intensity (a.u.)
3,ACATTGACTCAGCCACCACGTCACCTAAAATCGGGAACAGCGGAGTCACCTAGTGCAG,13000 fluorescence intensity (a.u.)
4,AGAGCCCACCAGCTGCACCGGCGTGGCATCGTCCACTTGGCGGAGTCACCTAGTGCAG,5060 fluorescence intensity (a.u.)
5,AGAGGGGAGGAAGAAGGAAGGAGAGATGGGTCCGACATGTCGGAGTCACCTAGTGCAG,26900 fluorescence intensity (a.u.)
6,TAGAGGCAAGCACGACCAATGAGGACATAGGGAATGGTTCCGGAGTCACCTAGTGCAG,9700 fluorescence intensity (a.u.)
7,GAAACTCTAAATCTGCCATTACCCCAAGTACATCATTAGTCGGAGTCACCTAGTGCAG,3310 fluorescence intensity (a.u.)
8,TATAAATTAATATGTAGTATATCACTTCATAAGTTTAAATCGGAGTCACCTAGTGCAG,39300 fluorescence intensity (a.u.)
9,TATAATTGCTACGTAAGCGCCACGTCAATGCCATGTCAGACGGAGTCACCTAGTGCAG,15700 fluorescence intensity (a.u.)
10,TGGTTGTATTAGGTTAATAAGCCACGTCAGTGAAAAGCACCGGAGTCACCTAGTGCAG,16100 fluorescence intensity (a.u.)
11,CTAGATTTATTAATATCGATATGAATGTGGAAAATGCTAGCGGAGTCACCTAGTGCAG,18100 fluorescence intensity (a.u.)
12,TAAACGCAAATTCTATATCACAACCACGTAAGTTTAGTAGCGGAGTCACCTAGTGCAG,3870 fluorescence intensity (a.u.)
13,TAACCATGTAATTCCTCTGAAAATCCACAGATGAACTAGCCGGAGTCACCTAGTGCAG,3360 fluorescence intensity (a.u.)
14,CGACAGCGGAACGTGAGCTCTGGGGCGACGACGGCGGCAACGGAGTCACCTAGTGCAG,46800 fluorescence intensity (a.u.)
15,CCCTCTCCACATTCTCTTCCACCTGTGTTCCCCTTTTCTTCGGAGTCACCTAGTGCAG,3320 fluorescence intensity (a.u.)
16,CATCGCCGCGCGTGCACCAGAGGACCAGACCGACCGGCGTCGGAGTCACCTAGTGCAG,50200 fluorescence intensity (a.u.)
17,AATGTAATAAATTGTAGATGTCATTGCTATGCATGCATGACGGAGTCACCTAGTGCAG,3920 fluorescence intensity (a.u.)
18,CTGAATTTGACTCTTGGATGGTGACTATGATGTCCAAGTACGGAGTCACCTAGTGCAG,45100 fluorescence intensity (a.u.)
19,TCGGCGGTCGTGGAGGTGGTGGCAGGCGGTCGTGGCGGAGCGGAGTCACCTAGTGCAG,3990 fluorescence intensity (a.u.)
20,TATAGAATTTTCTCTTAAAATACTTATCCGATTTATGATCCGGAGTCACCTAGTGCAG,54100 fluorescence intensity (a.u.)
21,TTTGCCATTAGCGTACTCACCTAATCTAATCATCGGATTACGGAGTCACCTAGTGCAG,48900 fluorescence intensity (a.u.)

row,Sequence,binding signal
1,ATCTTTAGTCCCGGATTGGTAGTTCCGGTTTGAAAACCGGCGGAGTCACCTAGTGCAG,3760 fluorescence intensity (a.u.)
2,TGACCGGCGCAGCTCGCGCCACGTCACCCGCACGCGCCGCCGGAGTCACCTAGTGCAG,8600 fluorescence intensity (a.u.)
3,ATTTATCATTATTAACTAATAATAACATTGATGTAATTAACGGAGTCACCTAGTGCAG,3400 fluorescence intensity (a.u.)
4,AAATTTGATCCTCGCACACCAGCTCAGCTACAGATGACATCGGAGTCACCTAGTGCAG,4230 fluorescence intensity (a.u.)
5,AAAGTTTCATGCCTGAGATGTTATGTTACGTGTCTATCCACGGAGTCACCTAGTGCAG,7680 fluorescence intensity (a.u.)
6,TTGGCCACCTCCACCTCACTCGCATGAAGGCTAAGTGAGCCGGAGTCACCTAGTGCAG,4160 fluorescence intensity (a.u.)
7,TAAGCTAACCTTGTACTAAGATGTGACACATCCAAGTACACGGAGTCACCTAGTGCAG,3630 fluorescence intensity (a.u.)
8,GTCTGGCTGCTGATGGTGATGATGCTGACTTGTGACGAGTCGGAGTCACCTAGTGCAG,3620 fluorescence intensity (a.u.)
9,GGGGATGGGGATTCGATGTGTCTATGCGTGGGCCCTGGTTCGGAGTCACCTAGTGCAG,3860 fluorescence intensity (a.u.)
10,TAGGCCCACACCTAGTCAGCTCAATCGAAATACAACCCACCGGAGTCACCTAGTGCAG,3450 fluorescence intensity (a.u.)
11,ATTGGACGATAAAATATTGGACGGTGATTCACCTTTTAGACGGAGTCACCTAGTGCAG,3170 fluorescence intensity (a.u.)
12,GAGCCACGGTGGAAGGGTATAATCGTAATTTCGCGTATGGCGGAGTCACCTAGTGCAG,3370 fluorescence intensity (a.u.)
13,CTCCTCCGCCGCCGCCGCTCCCAGCCTGCACGCCGGCCGCCGGAGTCACCTAGTGCAG,26200 fluorescence intensity (a.u.)
14,CATATAATTGATAGCAGCATGACAGATTGCCAGTTAGCCGCGGAGTCACCTAGTGCAG,3290 fluorescence intensity (a.u.)
15,TAAGCTCCAAAGCCAGCTATAGCATGAGCTCCAAAATATACGGAGTCACCTAGTGCAG,45700 fluorescence intensity (a.u.)
16,TATGTAGTACCACCCTGGTGTCACACATGTACCACTTGGTCGGAGTCACCTAGTGCAG,3910 fluorescence intensity (a.u.)
17,TTTCAGTAGCGTCGGCTGCTCTATCTACTTGCATTGCCTGCGGAGTCACCTAGTGCAG,41000 fluorescence intensity (a.u.)
18,CATATTCTGATATTCCCATCCACGTCAGCATTTCCCCACCCGGAGTCACCTAGTGCAG,41000 fluorescence intensity (a.u.)
19,CAGGGAGCATTGAGATTCACTTTGTCACGATGGTAATATACGGAGTCACCTAGTGCAG,22600 fluorescence intensity (a.u.)
20,AATGTTTGGGTTCGAATTTAGTGGGTGGGTTTGGAGTTTGCGGAGTCACCTAGTGCAG,4670 fluorescence intensity (a.u.)
21,GCGGCGGTGTCTCGCGCCGCCAGCCTACAAATGGGGAGAGCGGAGTCACCTAGTGCAG,40300 fluorescence intensity (a.u.)
